Source: article PMC7819943, “Rice protein-binding microarrays: a tool to detect cis-acting elements near promoter regions in rice”
The full ranking holds about 68,000 sequences; the median of “fluorescence intensity (a.u.)” is about 9,100, and the highest 2% start at about 16,000. For the sample, the highest values were picked, then their nearest neighbours and some sequences at random.

target: OsWRKY34 (Oryza sativa, UniProt Q0JBA9 1-250); test: protein-binding microarray (RPBM); PBS, 2% BSA, 51.3 ng/ul salmon testes DNA, 50 uM zinc acetate, 200 nM TF, 25 C, 1 h; high values mean tight binding; conditions: protein: recombinant; tags: N-terminal polyhistidine and DsRed monomer fusion (pET32a); label: CyDye5-dUTP incorporated in the synthesized complementary strand; 3' TTTTT single-stranded linker to array surface; dsDNA, one strand shown
How it was run: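 Transcription factors, each fused N-terminally to a polyhistidine tag and DsRed, were expressed in E. coli BL21-CodonPlus and purified on Ni–NTA. A custom Agilent array was made double-stranded by primer extension with Cy5-dUTP and blocked with 2% BSA. It was incubated with 200 nM protein in PBS, 2% BSA, salmon testes DNA and 50 µM zinc acetate at 25 °C for 1 h, then washed. The binding signal is per-feature fluorescence intensity (arbitrary units) read on an Axon 4000B scanner.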

Sequence of OsWRKY34 (Q0JBA9 entry or part of it): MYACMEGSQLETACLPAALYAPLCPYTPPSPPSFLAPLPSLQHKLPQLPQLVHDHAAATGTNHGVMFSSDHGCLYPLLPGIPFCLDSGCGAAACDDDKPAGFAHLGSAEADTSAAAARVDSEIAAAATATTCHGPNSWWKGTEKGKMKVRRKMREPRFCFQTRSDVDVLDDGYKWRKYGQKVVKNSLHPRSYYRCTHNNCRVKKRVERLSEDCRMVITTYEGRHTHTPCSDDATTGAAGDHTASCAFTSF

Sequence	binding signal
ATTTCTTGGAGACCGTTGACTCCTCTCTCTCTATTTCCATCGGAGTCACCTAGTGCAG	12400 fluorescence intensity (a.u.)
ACAGCTTGCCGCCACCACCACACCACGCCGCTCGCCGCCCCGGAGTCACCTAGTGCAG	8950 fluorescence intensity (a.u.)
ACTTGCCTTGTTTCTTGTTCTTGTTCATTTCGACCGTTGTCGGAGTCACCTAGTGCAG	17100 fluorescence intensity (a.u.)
CTTTCTTTATTTCAAAAGTATGATACCGTTGACTTTTCACCGGAGTCACCTAGTGCAG	24900 fluorescence intensity (a.u.)
AAACCATGCGGCGCACGAGCCACTCGCACTCGCACTCGCACGGAGTCACCTAGTGCAG	9360 fluorescence intensity (a.u.)
AGTTGAGGGATCCGTTGTATCTGGTTTTGCGGTTGAAGGACGGAGTCACCTAGTGCAG	8570 fluorescence intensity (a.u.)
GGTTTGGCTTGGCTTGGCGGCTGGTTCTGCTGAGGCTGACCGGAGTCACCTAGTGCAG	11900 fluorescence intensity (a.u.)
GTTGACTTTTTGACAAACGTTTGACTTTTCGTCTTATTCACGGAGTCACCTAGTGCAG	17400 fluorescence intensity (a.u.)
TTAAAAAACATTGTACCACAAGTAGCAACAAATTAATGCTCGGAGTCACCTAGTGCAG	26900 fluorescence intensity (a.u.)
GCCCGCTGCTATTCTCTCTCATCTTTTATCCTATTAAAATCGGAGTCACCTAGTGCAG	13200 fluorescence intensity (a.u.)
CTCATGTTTGACCATTCGTCTTATTTAAAAACTTTTGTGACGGAGTCACCTAGTGCAG	8180 fluorescence intensity (a.u.)
TGCTCAACATCCATCTTTCTTTCTTTCTTTTTCTCTTTTTCGGAGTCACCTAGTGCAG	11300 fluorescence intensity (a.u.)
CCCTCTATAAATGGTTCCTATCACAACCACAAACACCACACGGAGTCACCTAGTGCAG	8240 fluorescence intensity (a.u.)
CCACCATGGTCTCGCTCATTCTGTTTGCTTCACCTACTCTCGGAGTCACCTAGTGCAG	14500 fluorescence intensity (a.u.)
ACGGCATTTTTCGCCCCTTTTGTCACTGAAACACTTCACCCGGAGTCACCTAGTGCAG	8860 fluorescence intensity (a.u.)
ATGTGTGGATTTATAAGGGTGAGTATATGTGTTTCGGGAACGGAGTCACCTAGTGCAG	8140 fluorescence intensity (a.u.)
TATCGTGCTTCCATGTGCACAGATCGATCAAACTCGCATGCGGAGTCACCTAGTGCAG	9270 fluorescence intensity (a.u.)
TAGCTCGGATTCTGCCCCTAATCCCGCCGTCCGCCTCCGCCGGAGTCACCTAGTGCAG	8490 fluorescence intensity (a.u.)
TTTTTTTCTTTCCGTATCTTTTTCTTTTTTTGGTTTTTTACGGAGTCACCTAGTGCAG	8410 fluorescence intensity (a.u.)
TATTTTCGTCCGGTTTTTTCCACTCACCAGTCACCACCCCCGGAGTCACCTAGTGCAG	8490 fluorescence intensity (a.u.)
TGGCCGCGGCTGCTGCTGAGTGTGGTGGTGGTGGGAGGCACGGAGTCACCTAGTGCAG	8880 fluorescence intensity (a.u.)
ATGTTGACTCGTTTGCCTGTGTTCCTCTTGCTGCTATTCACGGAGTCACCTAGTGCAG	19200 fluorescence intensity (a.u.)

Sequence	binding signal
GTACTACTCCAAATCGTGTTCCACATTTCTATTTTGCACACGGAGTCACCTAGTGCAG	10200 fluorescence intensity (a.u.)
TTTTTCTCCCCAGATTGCTGTGCACGGATTTGCCGTAAGACGGAGTCACCTAGTGCAG	8360 fluorescence intensity (a.u.)
ACAAACCCGACCTTGAACTCGAAACAGGCGCACATCCCACCGGAGTCACCTAGTGCAG	8560 fluorescence intensity (a.u.)
CAACATCTTCTTTAGTTGCTCACACTTTTTCTTAGAATCACGGAGTCACCTAGTGCAG	8340 fluorescence intensity (a.u.)
GACGAGACCGACGCCGTCATCCTCCTTCTCACGCTACCATCGGAGTCACCTAGTGCAG	8040 fluorescence intensity (a.u.)
TGGTGACTGGGTAGGTGGTGGTGGTGGTGCGCGGCGGCGGCGGAGTCACCTAGTGCAG	8620 fluorescence intensity (a.u.)
GCCGCGCCCGCGTCACCACCGCTACCGCCCGCGCGTCCCTCGGAGTCACCTAGTGCAG	8940 fluorescence intensity (a.u.)
CGATCGGAGGAGGAGGCGGCGGGGAGGGAGGAGGAGGATGCGGAGTCACCTAGTGCAG	10800 fluorescence intensity (a.u.)
GTGTGGGTGGCAGGGTGTGTTGAGGAGGTGCCCGCGTTGCCGGAGTCACCTAGTGCAG	10300 fluorescence intensity (a.u.)
AAATATCAACCACATGCTCCTACTTCTATGGAAATTGATTCGGAGTCACCTAGTGCAG	10400 fluorescence intensity (a.u.)
CCTGCCCGGTGTGCTGTGACTTGCCGTTATCGTCACCGTTCGGAGTCACCTAGTGCAG	10200 fluorescence intensity (a.u.)
TTGAAGTTTTTGGCAGGGGTTAGTTTCGAAATAAGTTTTCCGGAGTCACCTAGTGCAG	8480 fluorescence intensity (a.u.)
CCGTGGGCCAGACCTTTTTCTTCGACGCTAGACCTGACTACGGAGTCACCTAGTGCAG	9780 fluorescence intensity (a.u.)
CCCTTTGTCCTGCAGTACGTTTTTCCTTGCATTTTTCTTTCGGAGTCACCTAGTGCAG	19700 fluorescence intensity (a.u.)
TCGCTCTCGTTGGATTCGGTTTGGTTTGGTTTGGGCCATGCGGAGTCACCTAGTGCAG	18700 fluorescence intensity (a.u.)
CCGGTATTGATGTGTTCCCCAAGCCAAAAAAAAAAAGAAGCGGAGTCACCTAGTGCAG	64800 fluorescence intensity (a.u.)
TATTGGGTGCTTTTGTCCTCAGGTGTGGTATATAGGTACCCGGAGTCACCTAGTGCAG	8060 fluorescence intensity (a.u.)
TGTACAGTTGGTTCTTTTCTTTTTTTTTTTCAGTTGAGTCCGGAGTCACCTAGTGCAG	9330 fluorescence intensity (a.u.)
TAAGTTGTTTGACTTTTTTTCTAGTCAAACTTGTCTGAGTCGGAGTCACCTAGTGCAG	17000 fluorescence intensity (a.u.)
GGTTTCGTTGGTGGGGTTTTTTCATGGTGGCTAGGGTTTTCGGAGTCACCTAGTGCAG	51100 fluorescence intensity (a.u.)
TTTCCAACCTGATCGGGTGCTGCCTTTTCATTCTTCCCTCCGGAGTCACCTAGTGCAG	8430 fluorescence intensity (a.u.)
